Source: PubChem
IL1B secr inh = qHTS for Inhibitors of Inflammasome Signaling: IL-1-beta AlphaLISA Primary Screen; THP-1 LPS/ATP IL-1B secretion, AlphaLISA, 16 h; stronger effect = lower value; activity change, % at 57.5 µM; 360,000 tested, 4.7% active; in the data active = activity change below about -50%; inconclusive = mostly about -30% to -49%
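THP-1 cells pretreated 1 hr with compounds (up to 57.5 uM final), then stimulated with LPS (250 ng/mL final) plus ATP (1.25 mM final); secreted IL-1B measured by AlphaLISA after 16 hr, decreased signal indicating inhibition.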
DT40 TDP1 no CPT = qHTS for Inhibitors of human tyrosyl-DNA phosphodiesterase 1 (TDP1): qHTS in cells in absence of CPT; Potency, µM (doses to about 46.2 µM), inactives show at the highest dose activity change, negative = growth inhibition, hits mostly inhibitors; 420,000 tested, 15% active; DT40 Tdp1-/- hTDP1 cells, no CPT, ATP luminescence, 48 h; AID 686978, 2013; also: potency is read from the fitted curve at half-maximal effect; nearly all actives have a fitted effect of over 55% in size
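Chicken DT40 Tdp1-/- cells stably complemented with human TDP1 were seeded at 400 cells/well with DMSO in place of 20 nM camptothecin. After compound pinning, cells grew at least 48 hr at 37 °C; viability read by CellTiter-Glo luminescence.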
DT40 TDP1 CPT = qHTS for Inhibitors of human tyrosyl-DNA phosphodiesterase 1 (TDP1): qHTS in cells in presence of CPT. chicken DT40 Tdp1-/-;hTDP1 cells + 20 nM CPT, ATP luminescence, 48 h. Potency, µM (top dose mostly 46.2 µM), inactives show top-dose activity change, negative = growth inhibition, hits mostly inhibitors. 420,000 tested, 12% active. AID 686979, 2013; also: potency is read from the fitted curve at half-maximal effect; nearly all actives have a fitted effect of over 55% in size
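Chicken DT40 Tdp1-/- cells complemented with human TDP1, 400 cells/well, exposed to compounds plus 20 nM camptothecin for at least 48 h at 37 C; viability read as ATP content by CellTiter-Glo luminescence.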
Giardia kill = Small Molecules that selectively kill Giardia lamblia: qHTS; Giardia lamblia trophozoite viability; activity change, % at 7.66 µM, hits read low; 340,000 tested, 0.15% active; AID 540267, 2011; in the data active = activity change below about -80%; inconclusive = between about -30% and that limit;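 also: parasites exposed to compound for two days anaerobically before the ATP read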
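Anaerobic 48 hrs incubation at 37 deg C of 100 trophozoites/well with test compounds; ATPLite 1-Step luminescence, 15-30 min RT, reports cellular ATP as viability.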
TDP1 block = qHTS Assay for Inhibitors of Tyrosyl-DNA Phosphodiesterase (TDP1); 350,000 tested, 0.28% active; Potency, µM (highest dose often 130 µM), inactives show top-dose activity change, negative = inhibition, most hits filed as inhibitors; Tyrosyl-DNA phosphodiesterase 1 (Homo sapiens), Q9NUW8; recombinant TDP1, AlphaScreen DNA substrate cleavage; also: potency is read from the fitted curve at half-maximal effect; nearly all actives have a fitted effect of over 40% in size
Target sequence (Q9NUW8 whole entry, looked up): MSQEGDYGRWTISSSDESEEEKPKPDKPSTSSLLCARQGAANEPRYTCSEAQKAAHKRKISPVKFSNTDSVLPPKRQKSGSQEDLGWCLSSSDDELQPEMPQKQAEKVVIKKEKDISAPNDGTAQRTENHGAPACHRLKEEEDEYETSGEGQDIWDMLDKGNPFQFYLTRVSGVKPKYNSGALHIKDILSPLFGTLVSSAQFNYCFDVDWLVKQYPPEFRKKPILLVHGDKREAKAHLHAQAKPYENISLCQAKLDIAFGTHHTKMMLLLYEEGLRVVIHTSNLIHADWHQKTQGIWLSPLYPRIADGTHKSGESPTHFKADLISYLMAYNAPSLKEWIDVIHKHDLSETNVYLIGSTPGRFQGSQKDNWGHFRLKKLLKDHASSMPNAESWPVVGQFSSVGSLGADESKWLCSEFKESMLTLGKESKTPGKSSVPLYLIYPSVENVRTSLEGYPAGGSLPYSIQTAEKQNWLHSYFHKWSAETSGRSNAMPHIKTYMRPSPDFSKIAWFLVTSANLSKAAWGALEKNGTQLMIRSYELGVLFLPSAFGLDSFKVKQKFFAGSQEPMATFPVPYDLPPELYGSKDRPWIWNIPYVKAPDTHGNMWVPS
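Compounds were preincubated with Tdp1 (1 nM final) for 15 min at room temperature before substrate (15 nM final) started a 5 min reaction; beads (10 ug/ml final) were then added for 10 min before AlphaScreen detection.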
ELG1 repair inh = qHTS screen for small molecules that inhibit ELG1-dependent DNA repair in human embryonic kidney (HEK293T) cells expressing luciferase-tagged ELG1; HEK293T ELG1-luciferase reporter, luminescence, 16 h; DNA damage induced by 5-fluorouridine; Potency, µM (titrated, usually from 46.1 µM), for inactives: top-dose activity change, negative = inhibition, most hits filed as inhibitors; 330,000 tested, 2.3% active; also: potency is read from the fitted curve at half-maximal effect; nearly all actives have a fitted effect of over 55% in size
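Overnight (16 hr) co-exposure of 2,000 cells/well to 5-fluorouridine and compound at 37 °C preceded detection. Luciferase was quantified via ONE-Glo luminescence; loss of signal denotes inhibition.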
* hit, by the source's call; ? = inconclusive; . = no result given; [ ] = another dose, or the depositor's remark. The list is not random: actives were taken first. Their share in the collection is about 19%. Unless noted, calls follow the shape of the dose curve; as a rule, active = well fitted curve in the direction sought with a large enough effect; inconclusive = small, poorly fitted or top-dose-only effect, or another doubt; inactive = no such curve, though single readings can be large; an effect the other way counts as inactive or inconclusive. % is scaled to controls: 0 for no effect and ±100 for the full control effect.

SMILES	IL1B secr inh	DT40 TDP1 no CPT	DT40 TDP1 CPT	Giardia kill	TDP1 block	ELG1 repair inh
Oc1ccc(Br)cc1/C=N/n1c(C2CCCCC2)n[nH]c1=S	0	?	?	-7	.	?
Cc1cc(N2CCC(N(C)C3CCCC3)CC2)nc2cc(O)ccc12	-22	18µM*	?	10	8%	-26%
O=C(COc1cccnc1[N+](=O)[O-])Nc1ncc(Cl)cc1Cl	-8	?	?	-80*	-7%	?
O=c1c(N2CCN(c3ccc(F)cc3)CC2)csc2ccc(F)cc12	.	?	18µM*	.	4%	.
O=C(Nc1cccc(Cl)c1N1CCOCC1)c1ccc(Br)o1	-2	10µM*	10µM*	-4	7%	?
COC(=O)N1C(=O)[C@](c2ccccc2)(C2CCCCC2)N1C(=O)OC	-75*	-29%	?	-19	.	10%
Cc1ccc2[nH]c(CNC(=O)C3CCCCC3)cc2c1	1	-6%	14%	-20	.	18%
COc1ccc(NC(=O)COc2ccc(N(C)S(=O)(=O)c3ccc(Cl)cc3)cc2)cc1	-52*	?	-11%	-23	2%	?
CC(=O)NCCc1ccc(S(=O)(=O)Nc2ccc3c(c2)OCCO3)cc1	40	-28%	10%	23	.	.
CC(=O)Oc1ccc(N2C(=O)C3C(C2=O)C2(C)C=CC3(C)O2)cc1 (stereo unspecified)	.	.	.	.	9%	-3%
O=S1(=O)CCN2N=C(C34CC5CC(CC(C5)C3)C4)SC2=N1	7	?	2%	-10	-1%	-18%
Cc1ccc(-n2nc(C)c(C(=O)NCCCN3CCN(c4ccccc4F)CC3)c2-n2cccc2)cc1	.	3.7µM*	3.3µM*	.	8%	.
COc1cc(CNc2nc3ccccc3n2Cc2ccccc2)ccc1O	3	?	-30%	.	.	.
Cc1oc(-c2cccc(Cl)c2)nc1CN1CCC(C(=O)N2CCN(c3ccccn3)CC2)CC1	10	18µM*	23µM*	16	.	.
C=C(C)COC(=O)c1ccccc1C(=O)OCC1(C)CO1 (stereo unspecified)	12	?	?	-21	.	.
Cc1nc2sc(C(N)=O)c(N)c2c2c1CCCC2	-95*	?	?	-15	-1%	?
Cc1ccc2c(c1)nnn2C1CCN(S(=O)(=O)c2ccc(C(=O)N3C(C)CCCC3C)cc2)CC1 (stereo unspecified)	-67*	9.2µM*	9.2µM*	-11	6%	?
O=C1c2ccccc2-c2onc3ccc(Oc4ccccc4)c1c23	-25	2.6µM*	3.3µM*	-3	8%	?
O=C(OCn1ncc(Br)c(Br)c1=O)c1ccccc1Cl	-100*	1.5µM*	1.2µM*	4	4%	?
Cc1ccc(-c2c[n+](CC(=O)N3c4ccccc4Sc4ccccc43)c3n2CCC3)cc1	-58*	5.2µM*	5.2µM*	?	5%	?
Cc1ccc(/C=C2\SC(=S)N(CC(=O)Nc3cccnc3)C2=O)cc1	-7	-11%	-4%	13	0%	14%
COc1ccc(SCC(Cc2ccccc2)N2CCN(CCc3ccccc3)CCC2=O)cc1 (stereo unspecified)	.	.	.	-10	15%	.
COc1ccc2[nH]cc(CCNc3ncncc3-c3ccc(N(C)C)cc3)c2c1	.	?	?	.	22%[56.1 µM]	.
Cc1ccccc1-c1cc(-n2ccnc2)ncn1	.	-20%	0%	.	25µM*	.
CC1CCc2c(sc(NC(=O)CSc3ncn[nH]3)c2C#N)C1 (stereo unspecified)	-6	23µM*	?	20	.	-23%
SMILES	IL1B secr inh	DT40 TDP1 no CPT	DT40 TDP1 CPT	Giardia kill	TDP1 block	ELG1 repair inh
O=C(NCC1CCN(c2ccc(S(=O)(=O)N3CCOCC3)cc2)CC1)c1ccc(Cl)cc1	-75*	13µM*	15µM*	-3	2%	21µM*
CCCn1c(SCC(=O)NCCCN2CCCC2=O)nc2ccccc2c1=O	27	-17%	23%	-13	0%	?
CCCCc1ccc(NC(=S)Nc2ccc(Nc3ccc(OC)cc3)cc2)cc1	0	21µM*	18µM*	26	-1%	?
CCC1CCCCN1CCCNC(=O)c1ccc2c(c1)N(Cc1cccc(Cl)c1)C(=O)c1ccccc1S2(=O)=O (stereo unspecified)	.	?	?	.	7%	.
Cc1ccc(-c2csc3ncnc(-n4nnc5ccccc54)c23)cc1C	0	?	21µM*	-7	1%	?
COc1ccc(CN(C(=O)Cn2nnc(-c3ccc(C)o3)n2)C(C(=O)NCC2CCCO2)c2ccco2)cc1 (stereo unspecified)	-8	?	-28%	-13	3%	?
Cc1ccc(-c2ccc(=O)n(CC(=O)NCCc3ccccc3)n2)cc1	.	-27%	-6%	.	5%	.
CCOC(=O)c1ccc(N2C(=O)c3[nH]nc(-c4ccccc4)c3C2c2cccs2)cc1 (stereo unspecified)	.	21µM*	23µM*	.	2%	.
COc1ccc(Cl)cc1NC(=O)c1ccc(CN2C(=O)CCn3nc(C)cc32)cc1	.	?	?	.	6%	.
COc1ccc(C2C(C#N)=C(N)OC3=C2C(=O)CC(C)(C)C3)cc1 (stereo unspecified)	-1	0%	4%	6	4%	-4%
CN(CC(=O)Nc1ccc(Cl)c(C(F)(F)F)c1)C(=O)C1CCN(C(=O)c2ccc(Cl)cc2)CC1	?	?	?	-16	.	.
Cc1cccc(C(=O)Nc2ccc(C(=O)/C=C/c3cccnc3)cc2)c1	-78*	4.6µM*	5.2µM*	15	2%	?
O=C(Nc1cccc(Cl)c1)N(Cc1nc2ccccc2c(=O)[nH]1)C1CCCC1	0	?	-27%	-3	6%	-26%
CCOc1ccc(NC(=O)CN2C(=O)C(c3ccccc3)=NC23CCCCCC3)cc1	.	?	?	.	0%	.
